Mm-Cpn inhibitor = inhibitors of Methanococcus maripaludis chaperonin TRiC (MmCpn); purified Mm-Cpn ATPase, ADP Transcreener TR-FRET; Potency, µM (titrated, usually from 76.9 µM), without a hit: at the top dose activity, negative = inhibition, most hits filed as inhibitors; actives 0.031% (n = 330,000); also: potency is read from the fitted curve at half-maximal effect; nearly all actives have a fitted effect of over 80% in size
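ATPase read-out: TR-FRET ADP immunoassay (anti-ADP Eu cryptate vs ADP-d2), ex 320 nm, em 590/665 nm; signal drops as ADP forms. Enzyme 25 nM, ATP 10 uM, 30 min at 37°C after 10 min compound preincubation.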
VDR inhibitor = blocks the human vitamin D receptor; actives 0.93% (n = 400,000); Potency, µM, without a hit: max response, negative = inhibition, usual class: inhibitors; VDR-SRC2-3 peptide fluorescence polarization, 2 h; P11473; AID 504847; also: potency is read from the fitted curve at half-maximal effect
Target sequence (P11473 whole entry, looked up): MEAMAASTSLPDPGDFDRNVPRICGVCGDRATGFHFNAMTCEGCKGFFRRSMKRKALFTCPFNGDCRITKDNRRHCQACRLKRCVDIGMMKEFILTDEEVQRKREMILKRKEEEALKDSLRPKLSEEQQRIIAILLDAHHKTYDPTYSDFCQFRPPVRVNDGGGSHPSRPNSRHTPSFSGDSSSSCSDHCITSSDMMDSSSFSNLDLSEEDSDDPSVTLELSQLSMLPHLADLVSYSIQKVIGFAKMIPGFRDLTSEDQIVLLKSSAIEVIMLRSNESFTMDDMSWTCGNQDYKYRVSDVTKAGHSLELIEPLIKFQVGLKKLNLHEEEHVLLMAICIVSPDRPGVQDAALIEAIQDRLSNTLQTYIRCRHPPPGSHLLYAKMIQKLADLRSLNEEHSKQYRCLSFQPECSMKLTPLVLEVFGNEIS
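Reagent solutions, kept cold and dark, are dispensed first; compounds are then pinned in at 23 nl, plates briefly spun, and incubated 2 h at ambient temperature. Inhibition of VDR–SRC2-3 peptide binding is read by fluorescence polarization.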
PLK1 PBD block = blocks phosphopeptide binding to human PLK1 polo-box domain. Potency, µM, inactives show max response, negative = inhibition, most hits filed as inhibitors. P53350. Plk1 PBD binding of FITC phosphopeptide, fluorescence polarization. actives 2.8% (n = 360,000); also: potency is read from the fitted curve at half-maximal effect; series mostly up to about 57 µM; nearly all actives have a fitted effect of over 65% in size
Sfp inh = blocks B. subtilis Sfp PPTase activity; actives 3.5% (n = 310,000); AID 1490; Potency, µM, for the others: largest response in the series, negative = inhibition, most hits filed as inhibitors; Q9F4F7; Biochemical Sfp PPTase activity, qHTS;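 also: the enzyme is Sfp with the accession as filed and its product quenches rhodamine fluorescence; potency is read from the fitted curve at half-maximal effect; 0% = enzyme reaction without inhibitor and -100% = no enzyme wells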
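Step 1, compound plus 15 nM Sfp-PPTase, 15 min, room temperature. Step 2, add rhodamine-CoA (5 uM) and BHQ-2-YbbR (12.5 uM). Step 3, read 525/598 nm fluorescence at 0 and 30 min.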
G9a block = inhibitors of human histone lysine methyltransferase G9a; G9a H3K9 monomethylation, AlphaScreen, 2 h; Q96KQ7; actives 8.8% (n = 350,000); Potency, µM (highest dose often 102 µM), without a hit: at the highest dose activity, negative = inhibition, usual class: inhibitors; also: potency is read from the fitted curve at half-maximal effect; nearly all actives have a fitted effect of over 75% in size
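Compounds were preincubated with 20 nM G9a for 15 min, after which biotinylated H3K9 peptide (500 nM) and SAM (20 uM) started a 2 h room-temperature reaction. Monomethylated product was quantified by antibody-based AlphaScreen chemiluminescence.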
CCT modulator = changes cytosolic chaperonin activity; purified chaperonin ATPase assay, HTRF ADP detection, 30 min; activity change, % (no concentration beside the values), hits read low; actives 0.3% (n = 360,000); in the data active = activity change below about -30%
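TRiC (40 or 20 nM final, by batch activity) in 30 mM Tris pH 7.4, 100 mM KCl, 5 mM MgCl2, 1 mM DTT was treated with compound at 76 uM single dose, then 10 uM ATP, 30 min at 37 °C. ADP was read by HTRF Transcreener.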
Numbers without * were called inactive; ? = inconclusive; · = no result shown; ! = not active in a repeat; [ ] = another dose, or the depositor's remark. Sampled rows, rich in hits. Any-hit rate of the full collection: about 10%. Unless noted, calls follow the shape of the dose curve; as a rule, active = well fitted curve in the direction sought with a large enough effect; inconclusive = small, poorly fitted or top-dose-only effect, or another doubt; inactive = no such curve, though single readings can be large; an effect the other way counts as inactive or inconclusive. Unless noted, % is scaled to controls: 0 for no effect and ±100 for the full control effect.

SMILES	Mm-Cpn inhibitor	VDR inhibitor	PLK1 PBD block	Sfp inh	G9a block	CCT modulator
COc1ccc(/C=C/C(=O)NC(=S)NNC(=O)c2ccco2)cc1	0.0%	13.0%	-4.7%	21.4%	12.6µM*	0.1
COc1ccc(NC(=O)C2=CC(c3ccc(C)cc3)=NS(=O)(=O)N2C)cc1OC	0.8%	-5.3%	3.1%	11.3%	?	0.0
CCc1c(C)sc(NC(=O)Cc2ccccc2C)c1C(=O)N1CCOCC1	1.9%	-10.8%	?	-9.7%	35.5µM*	-1.8
CCOC(=O)c1[nH]c2ccc(Br)cc2c1NC(=O)CCN1CCCCC1	-4.0%	·	·	17.7%	-18.4%[59 µM]	·
O=C(NNc1ncnc2ccccc12)c1cccc(Cl)c1	-0.5%	0.1%	-15.5%	-1.4%	79.4µM*	-0.2
N/C(=N\N=C/c1ccc(Br)cc1)N/N=C\c1ccc(Br)cc1	4.1%	-11.4%	-21.8%	3.1%	-7.3%	1.3
Cc1ccc(CNCc2ccccc2Cl)s1	·	-17.5%	·	·	-15.1%[59 µM]	·
Cc1coc2c1C(=O)C(=O)c1c-2ccc2c1CCCC2(C)C	·	28.2µM*	?	-21.2%	2.24µM*	2.3
Cn1cccc1-c1cc2n(n1)CCC(=O)N2CC(=O)Nc1ccc(F)cc1Cl	·	5.2%	·	·	?	·
O=C(CSc1nc2cc(Cl)ccc2o1)N1CCOCC1	-1.5%	2.6%	-14.7%	10.8%	21.0%[12.7 µM]	-30.7*
NC(=O)c1ccc(SCC(=O)OCC(=O)N2CCCCC2)c([N+](=O)[O-])c1	0.1%	-13.1%	-9.2%	·	50.1µM*	0.3
COc1ccc(-c2nc(-c3cccc(C)c3)nc(Cl)c2C#N)cc1	-1.4%	·	·	11.2%	50.1µM*	·
CNCCC(Oc1ccccc1C)c1ccccc1 (stereo not drawn)	·	2.6%	·	6.2%	21.2µM*!	·
Cn1c2c(c(=O)c3ccccc31)C[C@@H](O)C(C)(C)O2	·	0.9%	·	7.6%	·	·
O=C(Cc1c[nH]c2ccccc12)N1CCN(S(=O)(=O)c2ccc(Cl)cc2)CC1	0.1%	4.5%	-2.6%	·	14.1µM*	-1.3
Cn1cc(S(=O)(=O)c2ccc(Cl)cc2)c(=O)c2cc(F)c(N3CCOCC3)cc21	·	3.0%	·	·	1.5%[59 µM]	·
CCOc1ccc(N2CC(c3nc4ccccc4n3Cc3cccc(Cl)c3)CC2=O)cc1 (stereo not drawn)	·	-4.3%	·	·	?	·
Cc1ccc(NC(=O)CCNCc2ccco2)cc1S(=O)(=O)N(C)C	-7.7%	8.4%	-0.5%	9.0%	8.91µM*	2.2
O=C(CSc1ncc(-c2ccc(F)cc2)[nH]1)N1CCCCC1	1.1%	-3.3%	-13.8%	11.4%	44.7µM*	-2.3
Cc1cc(C(=O)NC(=S)Nc2ccccc2N2CCCC2)ccc1[N+](=O)[O-]	-0.8%	-15.1%	0.6%	-0.4%	?	-1.4
CCOCc1[nH]c(=S)[nH]c(=O)c1Cc1ccc(OC(C)C)cc1	-3.1%	-4.1%	-18.0%	-18.4%	50.1µM*	-1.0
C[C@@H](C(=O)Nc1ccc2ccccc2c1)[C@H]1C[C@]1(C)[C@H](NC(=O)c1ccccc1)c1ccccc1	·	·	·	14.1%	·	·
CCC(O)c1cc2c(cc1NC(=O)c1ccccc1F)OCCO2 (stereo not drawn)	·	8.5%	·	·	-20.0%[59 µM]	·
O=C(NC(=S)Nc1ccccc1O)c1cccnc1	2.5%	-11.1%	-27.7%	-12.1%	17.6%[0.501 µM]	2.9
Cc1cc(C(C)(C)C)cc(C)c1Cn1c2[n+](c3ccc(C(F)(F)F)cc31)CCCCC2	-1.3%	-21.0%	0.1%	-23.8%	-47.0%	-5.3
COC(=O)C1(C(=O)OC)C/C=C\C/C=C\c2ccccc2[C@@H]1C[N+](=O)[O-]	·	-0.9%	·	-7.9%	·	·
CCc1ccc(-c2nc3c(c(SCc4ccc(F)cc4)n2)Cc2c(CO)cnc(C)c2O3)cc1	·	5.7%	·	·	-29.6%[59 µM]	·
